Source: publication PMC5540273 (PLoS ONE, 2017)

What was measured:
Conditions in all cases: concentration: 1 μM, replicates: in singlicate; n = 1
DDR2 = system: DDR2
DLK = system: T1, DLK
T1 construct: gene MAP3K12

DMPK2 = system: T2, DMPK2
T2 construct: gene CDC42BPG

DMPK = system: DMPK
DRAK1 = system: T3, DRAK1
T3 construct: gene STK17A

DRAK2 = system: T4, DRAK2
T4 construct: gene STK17B

DYRK1A = system: DYRK1A
DYRK1B = system: DYRK1B
DYRK2 = system: DYRK2
EGFR = system: EGFR
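Also: KINOMEscan kinase panel screen.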

Compound | %Inh (DDR2) [%] | %Inh (DLK) [%] | %Inh (DMPK2) [%] | %Inh (DMPK) [%] | %Inh (DRAK1) [%] | %Inh (DRAK2) [%] | %Inh (DYRK1A) [%] | %Inh (DYRK1B) [%] | %Inh (DYRK2) [%] | %Inh (EGFR) [%]
COC(=O)c1c(-c2ccccc2)c2cc(Cl)ccc2c(=O)n1Cc1ccc(S(C)(=O)=O)cc1 | 5 | 0 | 0 | 0 | 0 | 3 | 17 | 10 | 44 | 6
Nc1nc(-c2cccnc2)c(-c2ccnc3ccccc23)s1 [GW684083] | 43 | 60 | 0 | 0 | 32 | 0 | 20 | 0 | 9 | 0
Cc1cccc(-c2nc(Nc3ccc4[nH]nnc4c3)c3ccccc3n2)n1 [GW867587] | 37 | 0 | 0 | 0 | 0 | 0 | 0 | 0 | 26 | 0
N#Cc1ccc(Oc2ccc(Nc3ncnc4cc[nH]c34)cc2Cl)cc1 | 0 | 0 | 4 | 0 | 32 | 1 | 1 | 15 | 0 | 96.7
O=C(Nc1n[nH]c2nc(-c3ccco3)c(Br)cc12)c1ccc(CN2CCCC2)cc1.O=C(O)[C@H](O)[C@@H](O)C(=O)O [SB-742352] | 0 | 0 | 0 | 0 | 42 | 20 | 0 | 0 | 14 | 8
Cl.O=S(=O)(c1cccc(F)c1)c1ccc(Nc2ncnc3cc(Br)sc23)cc1Cl [GSK306886] | 0 | 0 | 15 | 0 | 9 | 0 | 7 | 0 | 14 | 99.2
CNc1nccc(-c2c(-c3ccc(F)cc3)ncn2CCCN2CCOCC2)n1 [SB-222516] | 0 | 1 | 93 | 7 | 12 | 15 | 6 | 48 | 15 | 10
CCCc1ccc(S(=O)(=O)NC2CCN(c3ccnc(Nc4ccc(OC)cc4)n3)C2)cc1 (stereo not shown) [GSK1379737] | 34 | 28 | 94.7 | 0 | 0 | 0 | 19 | 8 | 0 | 32
CSc1nn2c(=O)cc(N3CCOCC3)nc2n1Cc1cccc(Cl)c1Cl [GSK2347225] | 0 | 100 | 16 | 12 | 4 | 0 | 19 | 23 | 8 | 39
CN1CCC(n2cnc(-c3ccc(F)cc3)c2-c2ccnc(NC3CCNCC3)n2)CC1 [SB-229482] | 0 | 0 | 18 | 22 | 0 | 0 | 0 | 23 | 6 | 17
OCCOCCn1ccc2ncnc(Nc3ccc(Oc4cccc(Cl)c4)c(Cl)c3)c21 | 0 | 0 | 0 | 0 | 0 | 0 | 0 | 0 | 0 | 100
Nc1nc(-c2ccc3c(N)n[nH]c3c2)cc(N2CCC[C@@H](C(=O)Nc3ccccc3)C2)n1.O=C(O)C(F)(F)F.O=C(O)C(F)(F)F [GSK2288359] | 7 | 0 | 15 | 0 | 55 | 0 | 0 | 14 | 32 | 24
CSc1ccc(NC2=C(c3ccccc3Cl)C(=O)NC2=O)cc1 [SB-342411] | 0 | 0 | 0 | 0 | 0 | 0 | 67 | 78 | 3 | 18
Nc1nc(-c2ccc3c(N)n[nH]c3c2)cc(N2CCCCC2)n1 [GSK2228768] | 0 | 0 | 0 | 0 | 93.1 | 11 | 18 | 0 | 58 | 3
O=C(c1ccc(-c2cc(-c3c[nH]nc3-c3ccccn3)ccn2)cc1)N1CCCC1 [GW792479] | 24 | 0 | 0 | 0 | 0 | 10 | 0 | 0 | 0 | 27
C[C@H]1CC[C@@H](C(=O)Nc2ccccc2)CN1c1cc(-c2ccc3c(N)n[nH]c3c2)nc(N)n1 [GSK2283293] | 5 | 25 | 11 | 0 | 97.9 | 64 | 17 | 0 | 7 | 30
